# Screens as filed in PubChem.
# PrPC surface inh: inhibitors of human cell surface prion protein PrPC; AID 720596; inhibition, % at 13.8 µM; 370,000 tested, 0.43% active; P04156; TR-FRET read-out; in the data active = inhibition above about 24%; note: 0% = median of the test wells and 100% = reference compound wells
# Yp Topo-I inh: blocks Yersinia pestis topoisomerase I activity; activity, % at 10 µM; Y. pestis Topo-I cleavage product accumulation, plate reader; 360,000 tested, 0.064% active; in the data active = activity above about 50%, passing the limit was not always enough
# GDH-TPI inh: counter-screen for M. tuberculosis FBA inhibitors: GDH-TPI coupled enzymes; GDH-TPI coupled enzyme counterscreen, NADH absorbance; inhibition, % at 4.8 µM; AID 588335; 360,000 tested, 1.2% active; in the data active = inhibition above about 30%;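 note: 0% = DMSO wells and 100% = wells lacking the enzyme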
# Mtb FBA inh: inhibits M. tuberculosis FBA enzyme; purified M. tuberculosis FBA, fluorescence read-out; inhibition, % at 1 µM; 360,000 tested, 2.3% active; in the data active = inhibition above about 27%;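 note: 0% = vehicle and 100% = reference inhibitor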
# TcdB GH inh: inhibitors of Clostridioides difficile toxin B glycohydrolase; TcdB glycohydrolase enzymatic assay, plate reader; 350,000 tested, 0.24% active; AID 652162; inhibition, % at 9.99 µM; in the data active = inhibition above about 10%
# * = called active by the depositor; / = no result shown; + = active, no number; ! = not active in a repeat. Compounds with a hit are over-represented: about 3.2% of the library has one in this group of screens.
SMILES,PrPC surface inh,Yp Topo-I inh,GDH-TPI inh,Mtb FBA inh,TcdB GH inh
Cn1cc(/C=C(\NC(=O)c2ccccc2)C(=O)NCCCN2CCOCC2)c2ccccc21,-6,-14,33*,2,0
CCOc1ccc(NC(=O)CCC(=O)c2ccc(OC)cc2)cc1,6,-7,16,-3,0
Cc1cc(C)[n+](-c2ccc(C(C)C)cc2)c2[nH]c(=O)[nH]c(=O)c12,-2,5,11,+,/
COc1ccccc1NC(=O)CCN1C(=O)c2ccccc2C1=O,2,0,0,2,1
CNC(=O)C[C@@H]1CC[C@@H]2[C@H](COc3ccc(NC(=O)NC4CCCC4)cc3C(=O)N2C)O1,/,/,/,/,1
CC(C)NC(=O)Nc1ccc2c(c1)C(=O)N([C@H](C)CO)C[C@H](C)[C@H](CN(C)C(=O)NC1CCCCC1)OCCCC[C@H](C)O2,/,/,/,/,0
Nc1cc(=O)[nH]c(SCC(=O)N2N=C(c3ccc4ccccc4c3)CC2c2ccccc2)n1 (stereo unspecified),7,53*,27,8,-6
CCCCNC(=O)CCC(=O)Nc1ccc2nc(N3CCN(C)CC3)cc(C)c2c1,5,5,3,23,1
CC(C)c1cn(CC[C@@H]2CC[C@H](NS(=O)(=O)c3ccccc3)[C@H](CO)O2)nn1,/,/,/,/,-2
O=C(Cc1ccccn1)N[C@H]1C=C[C@@H](CC(=O)N2CCCCC2)O[C@H]1CO,/,/,/,/,-3
Cc1cc(=O)[nH]c(N/N=C/c2ccc(-c3ccc(F)cc3)o2)n1,-12,4,37*,0,1
CCOC(=O)N1CCN(c2ncnc3c2[nH]c2ccc(F)cc23)CC1,15,8,6,10,/
NC(=O)[C@@H]1CCCNc2c(I)cc([N+](=O)[O-])cc2C(=O)N[C@@H](CCC(=O)O)C(=O)N[C@@H](CO)C(=O)N1,/,-9,35*,0,/
CCOC(=O)C1=C(C)Nc2nnnn2C1c1ccc(OC)c(Br)c1 (stereo unspecified),-1,1,2,1,12*
CC(=O)Nc1ccc(/C=C/c2ccc3cccc([N+](=O)[O-])c3n2)cc1,-15,12,40*,-2,0
C[C@H]1CCCCO[C@H](CN(C)C)[C@@H](C)CN([C@@H](C)CO)C(=O)c2cc(NC(=O)NC3CCCCC3)ccc2O1,/,/,/,/,-13
Cc1ccc(-c2nc3ccccc3nc2Cl)cc1,-3,11,2,1,1
CCCCCCCCCCn1c2c(c(=N)c3c1CCC3)CCC2,48*,21,0,2,/
C[C@H](CO)N1C[C@H](C)[C@@H](CN(C)C(=O)Nc2cccc3ccccc23)Oc2ccc(NC(=O)Cc3cn(C)c4ccccc34)cc2C1=O,/,/,/,/,-1
O=C(NCCN1CCOCC1)c1ccc2c(c1)N(Cc1ccccc1F)C(=O)c1ccccc1S2,0,17,6,-1,2
COC(=O)Nc1nnc(-c2ccco2)s1,8,-3,-4,-4,1
CCOC(=O)[C@@H]1[C@H]2COc3ccc(Br)cc3[C@@H]2N2C(=O)N(c3ccc(Br)cc3)C(=O)[C@]12C,4,-3,7,-2,14*!
C[C@H]1CN([C@@H](C)CO)C(=O)c2cccc(NS(=O)(=O)c3ccc(Cl)cc3)c2O[C@@H]1CN(C)Cc1ccc(C(F)(F)F)cc1,/,/,/,/,1
O=C1c2cccc3cccc(c23)C(=O)N1/N=C/c1ccc(O)cc1O,-38,-3,47*,-6,/
C[C@@H]1CCCCO[C@H](CN(C)C(=O)c2ccccc2)[C@H](C)CN([C@@H](C)CO)C(=O)c2cc(N(C)C)ccc2O1,/,/,/,/,-14
SMILES,PrPC surface inh,Yp Topo-I inh,GDH-TPI inh,Mtb FBA inh,TcdB GH inh
CN(C)CCCNc1oc(-c2ccc(Cl)cc2)nc1S(=O)(=O)c1ccccc1,-12,-7,11,5,-4
Cc1ccc([N+](=O)[O-])cc1-c1ccc(/C=N/NC(=O)CN2CCOCC2)o1,-15,0,40*,3,0
CC(C)Cn1cc(C(=O)N2CCC3(CC2)OCCO3)c2c3ccccc3n(C)c2c1=O,-8,24,11,37*,/
C[C@H]1CN([C@@H](C)CO)C(=O)c2cccc(NC(=O)Nc3ccccc3)c2O[C@H]1CN(C)CC1CCCCC1,/,/,/,/,0
C[C@@H]1CN([C@@H](C)CO)C(=O)c2cc(NC(=O)NC3CCCCC3)ccc2O[C@@H]1CN(C)C(=O)Nc1ccccc1,/,/,/,/,-5
Cc1ccc(CSc2nc3c(c(N(C)C)n2)CCCC3)cc1,5,59*,-4,-4,/
O=C(Cc1ccccc1)c1ccc(N2CCOCC2)cc1,8,-7,37*,6,-4
COc1ccc([Si](C)(C)[C@@H]2[C@@H](CCn3cc(CCO)nn3)O[C@]3(C(=O)N(c4ccccc4)c4ccccc43)[C@H]2C)cc1,/,/,/,/,-1
CN1/C(=C/C=N/n2cnnc2)C(C)(C)c2ccccc21,9,-5,45*,3,/
CCC(CC)COC(=O)C1=C(C)NC(=O)NC1c1ccc(N(C)C)cc1 (stereo unspecified),-4,24,-2,184*,1
COc1ccc(C2C3=C(CC(c4ccco4)CC3=O)Nc3ccccc3N2C(C)=O)cc1 (stereo unspecified),-5,0,34*,1,/
CN1CCN(c2ccc(-c3cccc4nccn34)cn2)CC1,-2,4,30,+,0
C[C@H]1CCCCO[C@H](CN(C)Cc2ccc(C(=O)O)cc2)[C@@H](C)CN([C@@H](C)CO)C(=O)c2cc(NS(C)(=O)=O)ccc2O1,/,/,/,/,0
CC(C)(O)C1Cc2cc(/C=C/C(=O)O)c(O)cc2O1 (stereo unspecified),-9,1,15,8,-3
CC(=O)c1ccc(-c2ccc(/C=C(/Sc3n[nH]c(C)n3)C(=O)O)o2)cc1,-2,0,39*,-17,0
CCn1c(SCC(=O)Nc2ccccc2C)nc2nc3c(cc2c1=O)COC(C)(C)C3,-3,-8,3,0,0
Cc1noc(C)c1NC(=O)N(C)C[C@H]1Oc2ccc(NC(=O)Cn3cnnn3)cc2C(=O)N([C@@H](C)CO)C[C@@H]1C,/,/,/,/,-2
Cc1noc(C)c1NC(=O)Nc1ccc2c(c1)C(=O)N([C@H](C)CO)C[C@@H](C)[C@H](CN(C)S(=O)(=O)c1c(C)noc1C)OCCCC[C@@H](C)O2,/,/,/,/,2
CCOCCn1c(=NC(=O)c2cc3ccccc3oc2=O)sc2cc(S(N)(=O)=O)ccc21,-4,20,46*,-1,/
Oc1ccc(/C=N/Nc2nccnc2Cl)cc1,-8,5,27,0,/
O=C1NC(=Nc2ccccc2Cl)S/C1=C\c1cccc([N+](=O)[O-])c1O,-15,0,36*,-10,-1
Cc1cc(C)nc(NC(=O)c2cnc3sccn3c2=O)n1,-4,6,46*,4,1
CCCN(CCC)CCNC(=O)CCC(=O)Nc1ccc2nc(N3CCN(C)CC3)cc(C)c2c1,2,-10,16,+,3
CC(C)NC(=O)N(C)C[C@@H]1Oc2cc(C#Cc3ccc(F)cc3)ccc2S(=O)(=O)N([C@H](C)CO)C[C@@H]1C,/,/,/,/,1
CSc1cccc(NC(=O)CCc2ccccc2)c1,1,12,3,1,11*
COc1ccc(C=CC(=O)c2ccc(OC)c(OC)c2)cc1O,-29,0,40*,3,2
CN(C)C(=O)C[C@H]1CC[C@@H](NC(=O)NC2CCCCC2)[C@@H](CO)O1,/,/,/,/,0
